Assay outcomes: PubChem BioAssay, National Center for Advancing Translational Sciences (NCATS)
A selection: hits, their analogues and other compounds. The true share with any hit is near 12%.
AmpC detergent: inhibitors of E. coli AmpC beta-lactamase with detergent | P00811 | AmpC hydrolysis of nitrocefin, absorbance 480 nm, 0.01% Triton | Potency, µM (doses to about 114 µM), actives largely listed as inhibitors | 370,000 tested, 0.041% active | AID 485294; also: nearly all actives have a fitted effect of over 25% in size
Target sequence (P00811 whole entry, looked up): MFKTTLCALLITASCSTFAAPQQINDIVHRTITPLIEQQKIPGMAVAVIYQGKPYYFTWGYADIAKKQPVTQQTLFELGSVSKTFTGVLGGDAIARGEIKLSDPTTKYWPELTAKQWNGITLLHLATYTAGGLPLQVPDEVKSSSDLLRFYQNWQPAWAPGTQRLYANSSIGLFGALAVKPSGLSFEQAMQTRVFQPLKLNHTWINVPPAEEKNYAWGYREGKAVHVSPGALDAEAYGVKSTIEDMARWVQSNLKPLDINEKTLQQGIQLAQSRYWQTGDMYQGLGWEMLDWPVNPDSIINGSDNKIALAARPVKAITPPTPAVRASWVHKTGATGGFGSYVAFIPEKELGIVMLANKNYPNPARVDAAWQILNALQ
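AmpC (5.3 nM in the dispensed reagent) in 20 mM phosphate pH 7.0 with 0.01% (detergent screen) or 0.0001% Triton X-100 was preincubated with compounds for 15 min at room temperature. Nitrocefin was then added from an 800 uM solution, and hydrolysis was followed at 480 nm.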
Sm TGR inh: blocks Schistosoma mansoni thioredoxin glutathione reductase; purified TGR, DTNB reduction, TNB absorbance 405 nm; Q962Y6; Potency, µM (series often up to 114 µM), most hits filed as inhibitors; 360,000 tested, 3% active; AID 485364; also: nearly all actives have a fitted effect of over 60% in size
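Kinetic colorimetric format: TGR-catalysed, NADPH-driven DTNB reduction monitored via TNB absorbance. Enzyme dispensed at 20 nM; compound exposure 15 min at room temperature before reaction start.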
SARS PLP yeast: inhibitors of SARS-CoV papain-like protease in yeast; 330,000 tested, 0.19% active; Potency, µM (titrated, usually from 32.9 µM), hits mostly activators; S. cerevisiae expressing SARS-CoV PLpro, growth rescue; calls by dose curve; also: nearly all actives have a fitted effect of over 55% in size
Pf growth 96h: P. falciparum growth inhibition at 96 hours | P. falciparum luciferase reporter growth, 96 h | Potency, µM (top dose mostly 28.7 µM), most hits filed as inhibitors | 320,000 tested, 6.9% active | AID 504834
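Two-generation exposure (96 h) targets delayed-death phenotype. Reporter parasites carrying integrated firefly luciferase, in red cells at 2% hematocrit and 0.05% parasitemia final, kept at 37 C, 5% CO2; luminescence loss indicates inhibition.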
Pf growth 48h: P. falciparum growth inhibition at 48 hours (one generation); P. falciparum luciferase growth in erythrocytes, 48 h; Potency, µM (doses to about 28.7 µM), usual class: inhibitors; 310,000 tested, 5.9% active; AID 504832
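Luminescence readout; reporter = integrated firefly luciferase in P. falciparum. RBC culture at 2% hematocrit, 0.1% parasitemia final, 37 C/5% CO2; decreased signal taken as growth inhibition.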
AmpC no deterg: AmpC beta-lactamase inhibition without detergent. P00811. AmpC nitrocefin hydrolysis, absorbance 480 nm, 0.0001% Triton. Potency, µM (top dose mostly 57.1 µM), usual class: inhibitors. 330,000 tested, 0.52% active; also: nearly all actives have a fitted effect of over 20% in size
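20 mM phosphate pH 7.0 + 0.01% (detergent screen) or 0.0001% Triton X-100; 5.3 nM AmpC reagent; cpd preinc 15 min RT; nitrocefin (800 uM stock) to start; A480 q20 s × 4 min; Activity was normalised to no-enzyme and no-compound control wells.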
Hits are given with their value; 0 = inactive; ? = inconclusive; - = no result given; [ ] = remark or other dose. Unless noted, calls follow the shape of the dose curve; as a rule, active = well fitted curve in the direction sought with a large enough effect; inconclusive = small, poorly fitted or top-dose-only effect, or another doubt; inactive = no such curve, though single readings can be large; an effect the other way counts as inactive or inconclusive.

SMILES	AmpC detergent	Sm TGR inh	SARS PLP yeast	Pf growth 96h	Pf growth 48h	AmpC no deterg
CCOC(=O)c1cc2c(=O)n3ccccc3nc2n(Cc2ccco2)c1=NC(=O)c1ccc(OC)cc1OC	0	32µM	0	?	?	0
Cc1ccc(C(=O)c2cc([N+](=O)[O-])ccc2N2CCOCC2)c(C)c1	0	0	0	10µM	?	0
CCOC(=O)CNC(=O)CNC(=O)c1nn(-c2ccc(OC)c(Cl)c2)c(=O)c2ccccc12	0	0	0	0	0	0
COc1ccc(Nc2nc(N)c([N+](=O)[O-])c(NC3CCCCC3)n2)cc1	0	0	0	10µM	?	0
CCOC(=O)CN1C(=O)S/C(=C/c2ccc(N3CCCCC3)o2)C1=O	0	0	0	0	0	0
COc1ccc(NC(=O)Nc2cccs2)cc1OC	0	?	0	0	-	0
Cc1ccc2oc(=O)cc(CN3CCC(C)CC3)c2c1	0	0	0	5.9µM	?	0
O=C(O)CN1C(=O)/C(=C/c2ccc(N3CCCCC3)o2)SC1=S	0	2.8µM	0	0	0	0
CCOC(=O)c1c(NC(=O)CSc2nnc(C)s2)sc2c1CCN(C)C2	0	32µM	0	?	6.6µM	0
O=c1[nH]c(SCc2ccc(Cl)cc2)nc2ccccc12	0	0	0	13.1µM	?	0
Cc1ccc(CN(Cc2cc3cc(C)ccc3[nH]c2=O)C(=O)N2CCOCC2)cc1	?	0	0	?	6.57µM	0
CC1CN(C(=O)CCC(=O)NCc2ccccc2)c2cc(Cl)ccc2O1 (configuration not stated)	0	0	0	?	?	0
CCC1CCCCN1CC(O)Cn1c2ccccc2n2c(=O)cc(C)c(C#N)c12 (configuration not stated)	0	0	0	4.7µM	?	0
Cc1ccc(CCNC(=O)Cn2c(-c3cccs3)cc3ccccc32)cc1	0	0	-	-	-	-
Nc1c(Cl)ncnc1NCc1ccccc1	0	0	0	0.41µM	0	0
O=C(c1cccc(Cl)c1)N(Cc1ccco1)Cc1ccccc1Cl	0	0	-	-	-	-
COc1ccccc1CNS(=O)(=O)c1ccc2c(c1)NC(=O)C(C)C(=O)N2 (configuration not stated)	0	0	-	-	-	-
Cc1cccc(N=C2NC(=O)/C(=C/C=C/c3ccco3)S2)c1	0	39.8µM	0	?	0	28.2µM
O=C(NCCc1c[nH]c2ccccc12)/C(=C/c1ccco1)NC(=O)c1ccco1	0	-	0	0.29µM	0	0
O=C(CCc1ccc(S(=O)(=O)N2CCOCC2)cc1)N/N=C/c1cccc(O)c1	0	0	?	15µM	?	0
O=C(C1CCN(C2CC(=O)N(c3ccc(Cl)cc3)C2=O)CC1)N1CCOCC1 (configuration not stated)	0	14.1µM	0	-	0	0
O=C(Nc1cccc(-c2csc(Nc3ccc(Cl)cc3)n2)c1)c1cc([N+](=O)[O-])cc(C(F)(F)F)c1	0	0	0	2.1µM	1.7µM	?
COc1cccc(NC(=O)C2CC(=O)n3cnnc3S2)c1 (configuration not stated)	0	0.631µM	0	0[5.75 µM]	?	0
CC1=C(C(=O)OC(C)C)C(C)NC(=O)N1 (configuration not stated)	0	0	0	9.3µM	0	0
CCOc1ccc(S(=O)(=O)NCC(c2ccco2)S(=O)(=O)c2cccs2)cc1 (configuration not stated)	0	0.1µM	-	-	-	-
SMILES	AmpC detergent	Sm TGR inh	SARS PLP yeast	Pf growth 96h	Pf growth 48h	AmpC no deterg
NC(=O)CSc1nc2ccccc2n1-c1ccccc1	0	0	0	9.3µM	0	0
CN1CCN(c2ccc(-c3cc(O)c4ncccc4c3)cc2)CC1	0	0	0	2.6µM	2.6µM	0
CC(=O)c1cccc(NC(=O)c2cnn3ccccc23)c1	?	0	0	?	-	0
Cc1ccc2cc(C(c3nnnn3C(C)(C)C)N3CCCCCC3)c(=O)[nH]c2c1 (configuration not stated)	0	11µM	0	?	?	0
O=C(Cn1ccc2ccccc2c1=O)NCCC(=O)N1CCN(c2cccc(C(F)(F)F)c2)CC1	0	0	0	0	0	0
FC(F)(F)c1cccc(Cc2noc(CN3CCCC(CN4CCCC4)C3)n2)c1 (configuration not stated)	0	0	0	9.3µM	2.6µM	0
O=C(O)CCCC(=O)OCc1c(-c2ccccc2)ncc2ccccc12	0	?	0	?	0	0
CC(=O)c1c(COC(=O)c2ccco2)nc2ccccc2[n+]1[O-]	0	39.8µM	0	-	0	0
COc1ccc(CCN2C(=O)CC(NCCc3ccc(S(N)(=O)=O)cc3)C2=O)cc1OC (configuration not stated)	0	17.8µM	0	0	-	0
CCN(CC)C(=O)c1cccc(NC(=O)c2cc(C3CC3)nc3c2cnn3C(C)C)c1	?	0	0	5.2µM	?	0
CCn1c(=O)c2sccc2n(Cc2cccc(C)c2)c1=O	0	0	0	?	0	0
Cc1cccc(N2CCN(C(=O)c3ccc(Cl)c(S(=O)(=O)N4CCc5ccccc5C4)c3)CC2)c1C	0	0	0	?	0	0
COc1cc2cc(CN(C(=O)NC3CCCCC3)C3CCCC3)c(=O)[nH]c2cc1OC	0	0	0	?	12µM	0
CC(=O)Cc1nsc(Nc2ccc(Cl)cc2)n1	0	-	0	0	0	0
Cc1ccccc1-n1nc2c(c1NC(=O)C(C)(C)C)CS(=O)(=O)C2	?	0	0	0	0	0
O=C(O)Cc1sc(-c2ccccc2)nc1-c1ccccc1	0	0	0	0	0	0
CCOCC(=O)Nc1ccc(S(=O)(=O)N2CCC(c3nc4ccccc4[nH]3)CC2)cc1	0	0	0	?	10.4µM	0
Cc1[nH][nH]c(=O)c1C(c1ccc(-c2cccc(C(=O)O)c2)o1)c1c(C)[nH][nH]c1=O	0	?	0	0	0	0
O=C1CC(Nc2ccc3ccccc3c2)C(=O)N1Cc1ccccc1 (configuration not stated)	0	0	0	-	0	0
COc1ccc(-n2c(Cc3cccn3C)nnc2SCC(N)=O)cc1	?	?	0	0	0	0
CCCCC(=O)NC(=S)Nc1cccc(Cl)c1N1CCCCC1	0	0	0	?	?	0
O=C(CSc1n[nH]c(-c2ccco2)n1)Nc1ccc(F)cc1	0	0	0	0	0	0
O=C(c1cccc(Cl)c1)N1CCN(c2ccccn2)CC1	0	0	0	?	0	0
